Bioassay records deposited in PubChem by Broad Institute.
YB-1 expression – YB-1 expression inhibition | 30,000 compounds, 0.37% hits | U2OS, qRT-PCR YB-1 vs CDIP delta delta Cp, 16 h; stronger effect = higher value; zero = DMSO, each unit about twofold | delta delta Cp (YB-1 minus CDIP) (concentration not given with the values);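 active means delta delta Cp rounded down to an integer at or above 3, about 3 SD of DMSO wells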;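 further: higher means less YB-1 transcript or more CDIP transcript relative to DMSO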
PD-1 reversal – activators reversing PD-1 mediated T-cell inhibition; 29,000 tested, under 10 active; activation, % (no concentration beside the values); AID 2316; primary human CD4 T cells, PD-L1 beads, CellTiter-Glo 96 h; call rule not given here;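 further: 0% = median vehicle wells and 100% = positive control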
Hedgehog inh – blocks Sonic Hedgehog signaling; Shh-LIGHT2 Gli-luciferase reporter, 30 h; inhibition, % (test concentration not listed); 22,000 compounds, 2.1% hits; AID 2313;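 active means mean inhibition across valid replicates above about 65%, limit read from the data; inconclusive means mean under the limit, yet half or more replicates past it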;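 further: pathway switched on by Shh-conditioned medium diluted 1 in 25 in low serum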
MITF inhib – inhibitors of MITF; TRPM1 promoter luciferase, luminescence, 24 h; inhibition, % (no concentration beside the values); 37,000 compounds, 0.28% hits; in the data active means inhibition above about 85%; inconclusive means no clear call, values can overlap the other calls; inactive means below about 68%;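 further: human melanocyte line stably carrying TRPM1 promoter luciferase reporter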
NOMO-1 viab – STK33 inhibitor candidate reducing NOMO-1 cell viability | NOMO-1 AML viability, CellTiter-Glo luminescence, 72 h | inhibition, % (test concentration not listed) | 37,000 compounds, 7.5% hits | AID 2330; in the data active means inhibition above about 80%; inconclusive means no clear call, values can overlap the other calls
* = called active by the depositor; ? = inconclusive; nt = not tested or not shown. Sampled rows, rich in hits. Any-hit rate of the full collection: about 7.4%.

SMILES | YB-1 expression | PD-1 reversal | Hedgehog inh | MITF inhib | NOMO-1 viab
CCCn1c2ccccc2c2nnc(Sc3ccc4nsnc4c3[N+](=O)[O-])nc21 | nt | nt | nt | 52 | 105*
C[C@@H]1CN([C@@H](C)CO)C(=O)Cc2cc(NC(=O)Nc3ccccc3)ccc2O[C@@H]1CN(C)Cc1ccc(Cl)c(Cl)c1 | 0.076 | -3 | -10 | 42 | 103*
CCc1oc2ccccc2c1C(=O)c1ccc(OC(C)=O)cc1 | 0.086 | -2 | 11 | 32 | 136*
CC(=O)OC[C@H]1O[C@@H](Oc2cc(OC(C)=O)c3c(=O)cc(-c4ccc(OC(C)=O)cc4)oc3c2)[C@H](OC(C)=O)[C@@H](OC(C)=O)[C@@H]1OC(C)=O | -0.013 | nt | 65* | -18 | 63
C[C@H]1CN([C@@H](C)CO)C(=O)c2cc(NC(=O)Nc3ccc(C(F)(F)F)cc3)ccc2O[C@H]1CN(C)Cc1ccccc1 | -0.045 | -3 | nt | 30 | 103*
C[C@@H]1CN([C@H](C)CO)C(=O)c2cccc(NC(=O)Nc3ccc4c(c3)OCO4)c2O[C@H]1CN(C)Cc1ccc(-c2ccccc2)cc1 | 0.00089 | -3 | 2 | 4 | 91*
COc1ccc(C(=O)CC2(O)C(=O)N(Cc3ccccc3Cl)c3ccc(Cl)cc32)cc1OC (configuration not stated) | nt | -2 | nt | 52 | 90*
Cc1nnc(Nc2cccc(Cl)c2C)s1 | 0.0017 | 0 | 22 | 21 | 10
C[C@@H]1CN([C@@H](C)CO)C(=O)Cc2cc(NC(=O)c3ccncc3)ccc2O[C@@H]1CN(C)Cc1ccc(C(=O)Nc2ccccc2N)cc1 | -0.65 | 1 | nt | 0 | 65
C[C@@H]1CN([C@H](C)CO)C(=O)c2cc(NC(=O)Nc3ccc(F)cc3)ccc2O[C@@H]1CN(C)Cc1ccc(C(F)(F)F)cc1 | 0.33 | -2 | nt | 59 | ?
C[C@@H]1CN([C@@H](C)CO)C(=O)Cc2cc(NS(=O)(=O)c3ccccc3)ccc2O[C@@H]1CN(C)Cc1ccc(C(F)(F)F)cc1 | 0.18 | nt | -4 | -15 | 11
N#Cc1ccc(-c2ccc(OC(=O)CS(=O)c3ccc(C(F)(F)F)cc3[N+](=O)[O-])cc2)cc1 (configuration not stated) | nt | -11 | nt | -8 | 129*
C[C@@H]1CN([C@@H](C)CO)C(=O)c2cccc(NC(=O)Nc3ccc(C(F)(F)F)cc3)c2O[C@@H]1CN(C)CC1CC1 | 0.47 | -1 | 11 | -6 | 56
C[C@@H]1CN([C@@H](C)CO)C(=O)c2cc(NC(=O)Nc3ccc4c(c3)OCO4)ccc2O[C@@H]1CN(C)Cc1ccc(Cl)c(Cl)c1 | -0.15 | 2 | nt | 2 | 95*
C[C@@H]1CN([C@H](C)CO)C(=O)Cc2cc(NC(=O)NC3CCCCC3)ccc2O[C@@H]1CN(C)Cc1ccncc1 | -0.019 | -1 | -26 | -5 | 10
CC1(C)CC(=O)C2=C(C1)Nc1ccccc1N(C(=O)C(F)(F)F)C2c1ccc(Cl)cc1Cl (configuration not stated) | -0.094 | 0 | -11 | 25 | 87*
O=C(N/N=C/c1ccc(O)cc1O)c1ccccc1O | 0.56 | nt | nt | nt | nt
C[C@@H]1CCCCO[C@@H](CN(C)CC2CCCCC2)[C@@H](C)CN([C@H](C)CO)C(=O)c2cc(NC(=O)Nc3ccc(F)cc3)ccc2O1 | 0.072 | -3 | nt | -6 | 115*
O=C(CNS(=O)(=O)c1ccccc1)Nc1cc(Cl)cc(Cl)c1 | nt | -1 | nt | 5 | 9
CN(CC(=O)Nc1ccc(C(N)=O)cc1)S(=O)(=O)c1ccc(F)cc1 | nt | 3 | nt | -32 | 18
Cc1ccc(S(=O)(=O)Nc2ccc3c(c2)C(=O)N([C@@H](C)CO)C[C@@H](C)[C@H](CN(C)Cc2ccc(-c4ccccc4)cc2)O3)cc1 | 0.1 | 0 | 18 | 36 | 123*
CCOC(=O)c1c(NC(=O)C2(C)Cc3ccccc3C(=O)O2)sc(C)c1C (configuration not stated) | nt | -4 | nt | -18 | 37
C[C@@H]1CN([C@@H](C)CO)C(=O)Cc2cc(NC(=O)CCCCCC(=O)Nc3ccccc3N)ccc2O[C@@H]1CN(C)Cc1ccncc1 | -0.22 | 0 | nt | -16 | 34
C[C@@H]1CN([C@H](C)CO)C(=O)c2cccc(NC(=O)CCCCCC(=O)Nc3ccccc3N)c2O[C@H]1CN(C)S(=O)(=O)c1ccc(Cl)cc1 | -0.53 | 0 | nt | 12 | 121*
C[C@H]1CN([C@@H](C)CO)C(=O)c2cc(NC(=O)CCCCCC(=O)Nc3ccccc3N)ccc2O[C@H]1CN(C)Cc1ccc(Cl)c(Cl)c1 | nt | -1 | nt | 37 | 111*
SMILES | YB-1 expression | PD-1 reversal | Hedgehog inh | MITF inhib | NOMO-1 viab
N#CC1=C(N)C(C#N)(C#N)C2(C(=O)N(Cc3ccccc3)c3ccccc32)C2CCCC=C12 (configuration not stated) | 0.039 | -6 | nt | 37 | 22
COc1cc(NC(=O)COc2ccccc2C)ccc1NC(=O)c1ccccc1Cl | nt | nt | nt | -11 | 27
Cc1ccnc(NC(c2cccc(F)c2)c2ccc3ccc(C)nc3c2O)c1 (configuration not stated) | nt | nt | nt | 54 | 116*
COc1ccc(S(=O)(=O)N(C)C[C@@H]2Oc3c(NC(=O)Nc4ccc(C(F)(F)F)cc4)cccc3C(=O)N([C@@H](C)CO)C[C@@H]2C)cc1 | -0.12 | -1 | -29 | -17 | 93*
COc1ccc(-n2c(SCC(=O)c3cccc([N+](=O)[O-])c3)nnc2-c2ccc(Cl)cc2)cc1 | nt | nt | nt | 8 | 8
C/C=C(\C(C)=N\O)c1ccccc1 | -0.082 | 1 | -1 | 8 | -10
CCOc1ccc(CCC(=O)O)cc1 | 0.09 | -1 | -5 | 1 | 4
CC(=O)N1CCN(c2ccc(OCC3CO[C@](Cn4ccnc4)(c4ccc(Cl)cc4Cl)O3)cc2)CC1 (some centres not stated) | 0.18 | nt | 107* | 58 | 107*
C[C@@H]1CN([C@@H](C)CO)C(=O)c2cc(NC(=O)C3CCCCC3)ccc2O[C@@H]1CN(C)Cc1ccc(Oc2ccccc2)cc1 | -0.68 | 0 | 39 | 4 | 115*
CCn1c(SCC(=O)Nc2ccc(F)cc2)nnc1-c1cccc(Cl)c1 | nt | -2 | nt | 14 | 5
C[C@@H]1CN([C@H](C)CO)C(=O)Cc2cc(NS(=O)(=O)c3ccccc3)ccc2O[C@H]1CN(C)Cc1ccc(Cl)c(Cl)c1 | -9.8 | 0 | 36 | 23 | 111*
COC(=O)C1=C(C)NC(C)=C(C(=O)OC)C1c1ccc(C(C)C)cc1 | 0.12 | 0 | 40 | -24 | 110*
CCn1c(SCC(=O)Nc2cccc(OC)c2)nc2scc(-c3ccccc3)c2c1=O | nt | nt | nt | 11 | 22
CN(C)/C=C/C(=O)c1sc(SCc2ccc(Cl)cc2)c2c1CC(C)(C)CC2=O | -0.41 | -1 | 12 | -1 | 113*
O=C(CCN1CCCCC1)N1N=C(c2ccc(Cl)cc2)CC1c1ccco1 (configuration not stated) | nt | -4 | nt | 8 | 18
